Measurements reported in PubChem BioAssay (NCATS).
Inconclusive results are not listed. Where a call stands in place of a potency, no number is given. The source made the active and inactive calls. The call rests on the fitted dose curve; in most records, active means well fitted curve in the direction sought with a large enough effect; inconclusive means small, poorly fitted or top-dose-only effect, or another doubt; inactive means no such curve, though single readings can be large; an effect the other way counts as inactive or inconclusive.

Tested on: Nanoluciferase (engineered Oplophorus gracilirostris luciferase)
Experiment: Primary Nanoluciferase (NLuc) qHTS assay for identification of artifact compounds. (AID 1845222)
Details: NLuc-conditioned medium, Nano-Glo luminescence, 5 min; series mostly up to 54.1 µM
Method in brief: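 Luminescence from secreted NLuc (filtered, 1:55-diluted S16 cell medium) read 5 min after Nano-Glo substrate; compounds preincubated 15 min, RT. Hill fits of inhibition normalized to DMSO and no-enzyme.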
With C=CC(=O)Nc1ccc2ncnc(Nc3cccc(Br)c3)c2c1 the Potency was “inactive”. For O=C(NCCCc1ccccc1)c1cccc(-c2cc(O)c3ncccc3c2)c1, the Potency was “inactive”. With CCNC(=O)C#Cc1ccc2c(C(=Nc3ccc(CN(C)C)cc3)c3ccccc3)c(O)[nH]c2c1 the Potency was “inactive”. For COc1ccccc1OCCNCC(O)CCOc1cccc2[nH]c3ccccc3c12 (stereo unspecified), the Potency was “inactive”. With Cc1nnc(C[C@@H]2C=C(c3ccc(Cl)cc3)c3ccccc3-n3c(C)nnc32)o1 the Potency was “inactive”. In the case of COc1ccc(CCc2nc3c(C)c(-c4c(C)noc4C)c(C)cc3n2CCN2CCOCC2)cc1, the Potency is reported as “inactive”. For C[C@]12CC[C@@H]3c4ccc(O)c(O)c4CC[C@H]3[C@@H]1CCC2=O, the Potency was “inactive”. In the case of CC12CCC3C1C(c1c(cc(O)c(C(=O)c4ccccc4)c1O)O2)C3(C)C (stereo unspecified), the Potency is reported as “inactive”. In the case of C=C1C(=O)OC2/C=C(/C)C3=CC(=O)C(C)(CC(OC(=O)/C(C)=C/COC(C)=O)C12)O3 (stereo unspecified), the Potency is reported as “inactive”. In the case of Cc1c[nH]c2ncnc(N3CCC(CN)(C(=O)Nc4cccc(OC(=O)N(C)C)c4)CC3)c12, the Potency is reported as “inactive”. With C=C1C(OC2OC(CO)C(O)C(O)C2O)CC2C(C)(C)C(O)CCC2(C)C1CC/C(C)=C\COC(=O)CC(=O)O (stereo unspecified) the Potency was “inactive”. In the case of CC(=O)OC/C(=C/C(=O)O)CC[C@@H]1C(C=O)=CC[C@@H]2C(C)(C)CCC[C@@]12C, the Potency is reported as “inactive”. With Cc1sc2c(c1C)C(c1ccc(Cl)cc1)=N[C@H](CC(=O)NCCCCNC(=O)COc1cccc3c1C(=O)N([C@H]1CCC(=O)NC1=O)C3=O)c1nnc(C)n1-2 the Potency was “inactive”. For CC(C)(O)C(=O)N1CCN(c2ccc(C(F)(F)F)c(C3=C(c4c[nH]c5ccccc45)C(=O)NC3=O)c2)CC1, the Potency was “inactive”. With CCOC(=O)c1cnc2ccc(-c3cncc(NS(=O)(=O)c4ccccc4)c3)cn12 the Potency was “inactive”. In the case of Fc1ccc2c(CCNCc3cccc(OCC(F)(F)C(F)F)c3)c[nH]c2c1, the Potency is reported as “inactive”. For CC(C)c1cc2c(N3CCN(C4=NCC(C)(C)S4)CC3)ncnc2s1, the Potency was “inactive”. For Clc1ccc(Cn2c(Cc3ccccc3)nc3ccccc32)cc1, the Potency was “inactive”. For O=C(NCCCNc1nc(Nc2cccc(CN3CCOCC3)c2)ncc1C1CC1)C1CCC1, the Potency was “inactive”. In the case of Cc1c(OCc2cccc(-c3ccc(C(=O)O)cc3)c2)cc2c(c1C)C(=O)C(C1CCCC1)C2 (stereo unspecified), the Potency is reported as “inactive”. For N#Cc1ccc(COC[C@H]2O[C@@H](n3c(NCc4ccc(Cl)c(Cl)c4)nc4c(N)ncnc43)[C@H](O)[C@@H]2O)cc1, the Potency was “inactive”. In the case of O=C(c1ccccc1)c1c(O)cc(O)cc1O[C@@H]1O[C@H](CO)[C@@H](O)[C@H](O)[C@H]1O, the Potency is reported as “inactive”. With CCOC(=O)N1CCC(CN(Cc2ccc(Cl)cc2)Cc2ccc([N+](=O)[O-])s2)C1 (stereo unspecified) the Potency was “inactive”. With C=CC(=O)Nc1cccc(Nc2nc(Nc3ccc(OCCOC)cc3)ncc2F)c1 the Potency was “inactive”. With Nc1ncnc2c1c(-c1ccc(Oc3ccccc3)cc1)nn2[C@@H]1CCCNC1 the Potency was “inactive”. For CCC(=C(c1ccc(OCCN2CCCC2)cc1)c1ccc(OCCN2CCCC2)cc1)c1ccccc1, the Potency was “inactive”. For COc1c2c(c(C)c3c1C(=O)OC3)O[C@@]1(C)C[C@@H](OC(C)=O)[C@]34O[C@](OC)(CC[C@]3(C)[C@H]1C2)OC4(C)C, the Potency was “inactive”. For COc1ccc(NC(=O)c2ccc(-c3ccc(C(=N)N)cc3C)cc2)cc1N1CCN(C)CC1, the Potency was “inactive”. In the case of COc1ccc(CCN(C)CCCOc2nsc(-c3ccccc3)n2)cc1OC, the Potency is reported as “inactive”. In the case of CC1(C)CC[C@]2(C(=O)O[C@@H]3O[C@H](CO)[C@@H](O)[C@H](O)[C@H]3O)CC[C@]3(C)C(=CCC4[C@@]5(C)CC[C@H](O[C@@H]6O[C@H](C(=O)O)[C@H](O)[C@H](O)[C@H]6O)C(C)(C)C5CC[C@]43C)[C@@H]2C1 (stereo partly specified), the Potency is reported as “inactive”. For CC(C)(O)c1ccc2c(c1)ncn2-c1cccc(-c2ccccc2C#N)c1, the Potency was “inactive”. For O=S1(=O)CCN(Cc2cc(NCC3CCOCC3)c3[nH]c(-c4ccccc4)cc3c2)CC1, the Potency was “inactive”. With CCC(=O)N1CCOc2c(cc(-c3ccc(OC)c(OC)c3)cc2OC[C@H]2CCCN(C)C2)C1 the Potency was “inactive”. For COC(=O)CC1OC(C)C2=C(O)c3c(O)cccc3C(=O)C23OC13 (stereo unspecified), the Potency was “inactive”. In the case of COc1cc2ncnc(Nc3cccc(I)c3)c2cc1OC, the Potency is reported as “inactive”.

Tested on: not listed separately
Experiment: Primary redox qHTS assay for identification of artifact compounds. (AID 1845223)
Details: Amplex Red/HRP redox cycling with DTT, fluorescence; series mostly up to 53.8 µM
Method in brief: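 Redox-cycling detection via DTT (250 uM final) oxidation coupled to Amplex Red (25 uM)/HRP (250 mU/mL) in HBSS. 15 min preincubation plus 30 min after DTT, room temperature. Ex/Em 525/598 nm; 4-parameter Hill fit against DMSO and 10 uM DA3003.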
In the case of C=CC(=O)Nc1ccc2ncnc(Nc3cccc(Br)c3)c2c1, the Potency is reported as “inactive”. In the case of O=C(NCCCc1ccccc1)c1cccc(-c2cc(O)c3ncccc3c2)c1, the Potency is reported as “inactive”. With COc1ccccc1OCCNCC(O)CCOc1cccc2[nH]c3ccccc3c12 (stereo unspecified) the Potency was “inactive”. In the case of CC12CCC3C1C(c1c(cc(O)c(C(=O)c4ccccc4)c1O)O2)C3(C)C (stereo unspecified), the Potency is reported as “inactive”. For C=C1C(=O)OC2/C=C(/C)C3=CC(=O)C(C)(CC(OC(=O)/C(C)=C/COC(C)=O)C12)O3 (stereo unspecified), the Potency was “inactive”. For Cc1sc2c(c1C)C(c1ccc(Cl)cc1)=N[C@H](CC(=O)NCCCCNC(=O)COc1cccc3c1C(=O)N([C@H]1CCC(=O)NC1=O)C3=O)c1nnc(C)n1-2, the Potency was “inactive”. For CCOC(=O)c1cnc2ccc(-c3cncc(NS(=O)(=O)c4ccccc4)c3)cn12, the Potency was “inactive”. With Fc1ccc2c(CCNCc3cccc(OCC(F)(F)C(F)F)c3)c[nH]c2c1 the Potency was “inactive”. With CC(C)c1cc2c(N3CCN(C4=NCC(C)(C)S4)CC3)ncnc2s1 the Potency was “inactive”. For Clc1ccc(Cn2c(Cc3ccccc3)nc3ccccc32)cc1, the Potency was “inactive”. In the case of O=C(NCCCNc1nc(Nc2cccc(CN3CCOCC3)c2)ncc1C1CC1)C1CCC1, the Potency is reported as “inactive”. With Cc1c(OCc2cccc(-c3ccc(C(=O)O)cc3)c2)cc2c(c1C)C(=O)C(C1CCCC1)C2 (stereo unspecified) the Potency was “inactive”. With N#Cc1ccc(COC[C@H]2O[C@@H](n3c(NCc4ccc(Cl)c(Cl)c4)nc4c(N)ncnc43)[C@H](O)[C@@H]2O)cc1 the Potency was “inactive”. In the case of CCC(=C(c1ccc(OCCN2CCCC2)cc1)c1ccc(OCCN2CCCC2)cc1)c1ccccc1, the Potency is reported as “inactive”. For CC(C)(O)c1ccc2c(c1)ncn2-c1cccc(-c2ccccc2C#N)c1, the Potency was “inactive”. With CCC(=O)N1CCOc2c(cc(-c3ccc(OC)c(OC)c3)cc2OC[C@H]2CCCN(C)C2)C1 the Potency was “inactive”.
